# Source: PubChem BioAssay (NCI)
# About 79,000 compounds went through this panel and 15% of them were active in at least one assay; those are over-represented in the sample as a whole. Unmarked numbers belong to inactive results. The source made the active and inactive calls. Cut-off read from the data, not from the text of the source: active = growth inhibition above about 70%; inactive = the rest.
# What was measured:
# [1] = NCI Yeast Anticancer Drug Screen. Data for the rad50 strain (AID 155);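 note: 0% = growth of vehicle-only cultures of the same strain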; conditions: S. cerevisiae rad50 strain growth inhibition; at 50.0 µM; hits give high values
# Procedure, shortened: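 Relative growth inhibition (compound vs vehicle) was measured in yeast with a defined repair-gene alteration.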
# [2] = NCI Yeast Anticancer Drug Screen. Data for the mec2-1 strain (AID 157); conditions: S. cerevisiae mec2-1 strain, at 50.0 µM, hits give high values
# Procedure, shortened: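 mec2-1 yeast strain, carrying an alteration in DNA damage repair or cell cycle control, was exposed to compounds; growth inhibition was measured relative to vehicle-treated controls.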
# [3] = NCI Yeast Anticancer Drug Screen. Data for the sgs1 mgt1 strain (AID 161);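 note: 0% = growth of cultures given vehicle only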; conditions: S. cerevisiae sgs1 mgt1 strain, at 50.0 µM, hits give high values
# Procedure, shortened: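 Growth of a repair-deficient yeast mutant was monitored after compound treatment and expressed as inhibition relative to vehicle-treated cultures.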
# [4] = NCI Yeast Anticancer Drug Screen. Data for the cln2 rad14 strain (AID 165);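 note: 0% = growth equal to vehicle treated cultures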; conditions: S. cerevisiae cln2 rad14 strain, at 50.0 µM, hits give high values
# Procedure, shortened: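 Yeast carrying cln2 and rad14 alterations (cell cycle control and DNA damage repair) were exposed to compounds. Growth inhibition was measured against vehicle-treated controls.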
# [5] = NCI Yeast Anticancer Drug Screen. Data for the bub3 strain (AID 167); conditions: S. cerevisiae bub3 mutant strain, at 50.0 µM, hits give high values
# Procedure, shortened: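 Screening used yeast with an engineered genetic alteration affecting cell cycle control. Compound-exposed cultures were compared with vehicle cultures, and reduced growth was taken as inhibition.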
# [6] = NCI Yeast Anticancer Drug Screen. Data for the mlh1 rad18 strain (AID 175); conditions: S. cerevisiae mlh1 rad18 strain growth inhibition; at 50.0 µM; hits give high values
# Procedure, shortened: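 Growth inhibition of the yeast strain was measured after compound exposure and expressed relative to vehicle-treated controls. The strain carries defined defects in DNA damage repair.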
Compound,growth inhibition [1] [%],growth inhibition [2],growth inhibition [3],growth inhibition [4] [%],growth inhibition [5] [%],growth inhibition [6]
C=CCO[Si](OCC=C)(OCC=C)OCC=C,0.85,-19%,-6.2%,13.9,9.6,3.9%
CCCCCN(C(=O)c1ccccc1C(=O)N(CCCCC)c1ccccc1)c1ccccc1,15.3,7.85%,15.8%,30.6,3.4,42%
CC(C)OC(=O)c1ccc(NCC2=CC(=O)C=CC2=O)cc1,39.1,79.2% (active),63.5%,57.1,46.1,88.2% (active)
O=C1C/C(=C\c2ccccc2O)C(=O)c2ccccc21,66.3,61.1%,83.4% (active),57.8,54.8,82.8% (active)
Nc1nc2c(c(-c3ccc(Cl)cc3)n1)CN(c1ccc(Br)cc1)C2=O,40.5,0.8%,-4.85%,12.7,-3.1,11.9%
COc1ccc(C(=O)/C=C/c2ccc(OCCSCCCCCCCCCCSCCOc3ccc(/C=C/C(=O)c4ccc(OC)c(OC)c4)cc3)cc2)cc1OC,-44.4,-26.1%,-28.2%,-6.35,-29.6,-53.6%
NC(=O)c1cc2ccccc2[n+](Cc2ccc(F)cc2)c1,-0.2,0.4%,6.45%,-49.1,4.9,-6.95%
O=C1CCCCC/C1=C\O,2.8,-12.1%,-10.6%,-11.9,-23.9,5.15%
COC(=O)CCCc1ccc2c(c1)CC1(C2)Cc2cc3c(cc2C1)CCCC3,-14.5,-20.4%,-11.2%,-15.5,-11.9,-3.85%
O=C(NC1CCCCC1)C(c1ccccc1)c1ccccc1,8.85,-3.3%,0.4%,-18.7,1.85,-10.9%
CC(=O)CCn1ncc(Cl)c(Cl)c1=O,1.4,-18.3%,3.6%,7.7,1.15,4.3%
CCOCCOC(=O)c1ccc(C(C)C)cc1,4.9,1.75%,7.8%,-12.8,5.25,3.5%
CCCCNS(=O)(=O)CCCC,22.2,2.4%,-6.35%,-29.6,6.15,-9.8%
Nc1cccc(C(O)c2ccccc2)c1 (configuration not stated),11.2,-1.15%,0.1%,6.25,7.3,13.1%
CCOc1ccc(/C=C/c2ccc(OCC)cc2)cc1,-4.65,-16.4%,-8.9%,-1.5,8.55,-24.3%
COc1ccccc1N(CN1C(=O)CCC1C(=O)O)C(C)=O (configuration not stated),9.2,10.4%,-4%,7.25,-9.1,-37.9%
Cc1cc(=O)[nH]c(/N=C(\N)Nc2ccc(Br)c(C(F)(F)F)c2)n1,10.1,2.85%,-3.8%,6.55,-1.5,2.9%
O=S(=O)(O)C(O)c1ccccc1 (configuration not stated),1.25,-2.85%,-8.85%,-10.9,-15.1,-6.2%
CC1=CC(=C(C#N)C#N)c2ccccc2N1C,1.1,4.35%,-8.8%,3.75,14.6,1.85%
c1cc(OCCOc2cccc3ocnc23)c2ncoc2c1,-12.8,-15.6%,-5.85%,-14.8,-18.4,0.65%
CC(C)OC(=O)N1CCCC1,12,13.8%,6.05%,-20,13.9,-17.4%

Compound,growth inhibition [1] [%],growth inhibition [2],growth inhibition [3],growth inhibition [4] [%],growth inhibition [5] [%],growth inhibition [6]
COc1ccc(CCC(C)(O)c2ccccc2)cc1 (configuration not stated),11.7,-1.35%,11.2%,-1.05,41.9,-2.55%
O=C(CN1CCC(O)(c2ccccc2)CC1)N1CCN(/C=C/c2ccccc2)CC1,-4,-0.45%,-3.75%,-10.6,-0.1,10.8%
O=[N+]([O-])c1ccsc1Cl,-7.85,-3.6%,-14.6%,-40.2,-4.1,-5.05%
O=C(Cc1ccccc1)NN1C(=O)/C(=C\c2ccc([N+](=O)[O-])cc2)SC1=Nc1ccccc1,-2.8,-8.85%,52.1%,15.2,-18.9,28.5%
CN1C(=O)C(n2[nH]c(=O)n(-c3ccccc3)c2=O)C(=O)N(C)C1=O,11.8,12.7%,-6.55%,-23.1,16.9,22.9%
CCCC(=O)C(O)CCC (configuration not stated),-20.5,-16.7%,-2.6%,-47.9,1.65,-26.1%
O=C1CCN2CCC(=O)c3c(Cl)ccc1c32,8.05,13.3%,8.5%,13.8,14.1,16.9%
Cc1ccccc1NC(=O)CSc1nnc(-c2ccc(N=Cc3ccc(Cl)cc3)cc2)o1,-13.6,-30.9%,1.9%,-4.75,-30,-17.8%
c1ccc(-c2ccc(-c3c(-c4ccccc4)ccc(-c4ccccc4)c3-c3ccccc3)cc2)cc1,20.8,-0.7%,-10.1%,20.9,-2.85,-1.4%
CS(=O)(=O)OC1COCOC1C1OCOCC1OS(C)(=O)=O (configuration not stated),7.8,1.35%,10.5%,-10.4,-6,-0.55%
CC(C)C1NC(=O)c2ccccc2S1 (configuration not stated),27.8,-15.9%,-3.55%,26.1,10.7,44%
N#CC(C(=O)CCC(=O)Nc1ccc(Cl)c(Cl)c1)c1ccc(Cl)cc1 (configuration not stated),-12.9,-29.9%,18.1%,15.4,8.4,-2.2%
C=CC1CNCCC1CC(=O)OCC (configuration not stated),-16.6,-5.55%,3%,-12.4,4.45,-24.4%
COc1ccc(/C=N/NC(=O)C(=O)Nc2ccc(Cl)c([N+](=O)[O-])c2)cc1OC,2.15,-20.9%,-0.65%,2.85,-4.1,-6.4%
CC(C)=NOC(=O)Nc1ccccc1,44.4,-19.8%,14.9%,-15.4,1.7,33.9%
CCOC(=O)c1cc(CC)[nH]c(=O)c1C#N,-19.1,8.05%,-11.3%,-32.7,5.4,2.3%
COC(NC(N)=O)C(=O)O (configuration not stated),6.9,12.3%,-1.25%,-0.9,11.9,13.7%
CC(=O)c1cc([N+](=O)[O-])c(O)cc1O,36.1,2.25%,18.1%,-16.8,25.9,41%
O=C(c1cccc(Cl)c1)c1cccc2ccccc12,-1.7,5.6%,19.6%,-37,41.9,-10.2%
CCCCCC(=O)C(C)=O,-22.8,-5.9%,-0.9%,-20.8,-20.8,-12.2%
CC(C)(C)OC(=O)NC(CS(=O)(=O)O)C(=O)O (configuration not stated),-39.1,-11.4%,-2.4%,13.4,13,-15.3%
